A selection: hits, their analogues and other compounds. The true share with any hit is near 11%.
ALDH1A1 block = qHTS Assay for Inhibitors of Aldehyde Dehydrogenase 1 (ALDH1A1); Purified ALDH1A1, NADH fluorescence, propionaldehyde substrate; Potency, µM (titrated, usually from 75.3 µM), usual class: inhibitors; AID 1030, 2008; actives 7.3% (n = 220,000); Aldehyde dehydrogenase 1A1 (Homo sapiens), P00352
HPGD block = qHTS Assay for Inhibitors of HPGD (15-Hydroxyprostaglandin Dehydrogenase); 15-hydroxyprostaglandin dehydrogenase [NAD(+)] (Homo sapiens), P15428; purified HPGD, NADH fluorescence kinetic, PGE2 substrate; Potency, µM, actives largely listed as inhibitors; actives 4.3% (n = 150,000); AID 894, 2007
Target sequence (P15428 whole entry, looked up): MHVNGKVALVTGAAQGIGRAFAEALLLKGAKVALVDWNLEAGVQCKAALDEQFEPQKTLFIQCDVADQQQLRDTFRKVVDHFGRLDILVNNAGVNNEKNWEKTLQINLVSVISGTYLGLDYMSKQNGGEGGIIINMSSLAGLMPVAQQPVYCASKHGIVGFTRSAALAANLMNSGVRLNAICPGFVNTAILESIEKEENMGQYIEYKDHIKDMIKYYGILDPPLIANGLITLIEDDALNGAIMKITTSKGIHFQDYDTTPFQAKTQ
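20 nM HPGD preincubated 15 min at room temperature with compound in 50 mM Tris-HCl pH 8, 0.01% Tween 20. Started with 1 mM NAD+ and 30 uM prostaglandin E2; NADH fluorescence (360/450 nm) read 5 times over 30-s intervals, last minus first.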
PNC assembly inh = High Content Assay for Compounds that inhibit the Assembly of the Perinucleolar Compartment | PC3M PTB-GFP, PNC prevalence imaging, 16 h; hits give low values | activity change (PNC), negative = inhibition, % at 10 µM | actives 3.1% (n = 140,000);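 active = readout at or below -70, meaning at least 70% loss of cells showing the perinucleolar compartment, a nuclear body marking cancer cells; inconclusive = readout between -30 and a set limit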
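Read-out is percentage of cells bearing a perinucleolar compartment, from automated 20x imaging of fixed, Hoechst-stained PC3M PTB-GFP cells. Cells were seeded 4 h, then exposed 16 h to compound (23 nl of library stock) in duplicate plates.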
Large screens that a line does not name were inactive; ! = not active in a repeat. Unless noted, calls come from the whole dose curve; as a rule, active = well fitted inhibition curve with a large enough effect (not every such curve was filed as active); inconclusive = small, poorly fitted or top-dose-only effect, or another doubt; inactive = no such curve, though single readings can be large or run the other way.

COC(=O)NCN1C(=O)C2C3C=CC(C3)C2C1=O (stereo not given)	none (no result: HPGD block, PNC assembly inh)
Cc1ccc(SCc2[nH]nc3c2C2(C(=O)Nc4ccc([N+](=O)[O-])cc42)C(C#N)=C(N)O3)cc1 (stereo not given)	ALDH1A1 block 12.6µM
O=C(c1cccs1)N1CCN(c2ncccn2)CC1	ALDH1A1 block inconclusive
Cc1nc(Nc2ccccc2)sc1C(=O)Nc1ccccc1	none (no result: HPGD block, PNC assembly inh)
CC(=O)OCC1OC(n2cnc3c(=O)[nH]cnc32)C(OC(C)=O)C1OC(C)=O (stereo not given)	none (no result: PNC assembly inh)
Cn1ncc(Cl)c1C(=O)Nc1ccc(Cl)cn1	PNC assembly inh -100
Cc1ccccc1OCC(=O)NNC=O	none (no result: HPGD block, PNC assembly inh)
CCNC(=O)COC(=O)C1CCC(=O)N(c2ccc(OC)cc2)C1c1ccc(OC)cc1 (stereo not given)	ALDH1A1 block 8.91µM
CC(C)(C)C(=O)/C(=C/c1ccncc1)n1cncn1	none (no result: HPGD block, PNC assembly inh)
O=C(CC(Nc1ccccc1Cl)C(=O)OCC(=O)c1cccs1)c1ccccc1 (stereo not given)	ALDH1A1 block 25µM
COc1cc(C(c2c(C)[nH][nH]c2=O)c2c(C)[nH][nH]c2=O)ccc1OS(=O)(=O)c1ccc(C)cc1	none
CCCCNC(=S)N/N=C/c1ccc(OCC(=O)Nc2c(C)cc(C)cc2C)c(OC)c1	PNC assembly inh -82
CCCNC(=S)N1CCN(C(c2ccccc2)c2ccccc2)CC1	ALDH1A1 block inconclusive
O=c1oc2ccccc2c(O)c1C=NCc1ccccn1	ALDH1A1 block 28µM, HPGD block inconclusive
O=C(Nc1nc(-c2cccc([N+](=O)[O-])c2)cs1)c1cccc([N+](=O)[O-])c1C(=O)O	none (no result: HPGD block, PNC assembly inh)
N/C(CC/C(N)=N/O)=N\O	none (no result: PNC assembly inh)
CC(=O)O[C@]12CC[N@+]3(C)CCCC[C@@H]3[C-]1Nc1ccccc12	none (no result: PNC assembly inh)
CC(C)Cn1c2ccccc2c2cc(C(=O)O)ccc21	none
COC(=O)c1cc(C(=O)OC)cc(-n2c(C)cc(C(=O)COC(=O)CNS(=O)(=O)c3ccc(C)cc3)c2C)c1	ALDH1A1 block inconclusive
COc1ccc(CCNC2CC(=O)N(N(C)C)C2=O)cc1OC (stereo not given)	none (no result: HPGD block, PNC assembly inh)
O=S(=O)(c1ccccc1)N1CCC[C@@]2(CCN(c3ccccc3)C2)C1	ALDH1A1 block inconclusive (no result: PNC assembly inh)
CSC(=Nc1ccccc1)C1=C(O)COC1=O	ALDH1A1 block 25.1µM
CO[C@H]1COC(=O)[C@H]2CCCN2C(=O)C/C=C\[C@@H](C)[C@H](OC)COC(=O)C/C=C\[C@@H]1C	none (no result: HPGD block, PNC assembly inh)
CCOc1cc(/C=N/N2C(=O)NC3(CCCCC3)C2=O)cc(Br)c1O	ALDH1A1 block 15µM (no result: HPGD block, PNC assembly inh)
Cn1c(=O)c(C(=O)COC(=O)c2cc(C(F)(F)F)nc3c(C(F)(F)F)cccc23)c(N)n(CC2CC2)c1=O	none
CC1=NCCN1CCNC(=O)Nc1ccc(F)cc1	none (no result: HPGD block, PNC assembly inh)
COc1cc(NC(=O)c2ccccc2-c2ccccc2)cc(OC)c1	none
O=C(c1ccc(CNc2c(N3CCCC3)c(=O)c2=O)cc1)N1CCc2ccccc2C1	HPGD block 3.5µM, PNC assembly inh inconclusive
CCCC(C)NC(=O)CSc1nc2ccc(C)cc2[nH]1 (stereo not given)	none (no result: HPGD block, PNC assembly inh)
CC(C)(C)NC(=O)c1cc(F)c(F)cc1Cl	none
CCOc1ccc(OCC(=O)c2c(O)c3ccccc3oc2=O)cc1	ALDH1A1 block 8.9µM, HPGD block 13µM
CCOc1ccc(C2CC(=O)NC(SCC(=O)OC)=C2C#N)cc1 (stereo not given)	none
Cc1ccc(/C(O)=C2/C(=O)C(=O)N(CCN3CCOCC3)C2c2ccccn2)cc1 (stereo not given)	ALDH1A1 block inconclusive
CCN(CC)c1ccc(C(=O)OCC(=O)Nc2sccc2C#N)cc1	HPGD block inconclusive
O=C(C1CC1)N1CCN(C(c2ccccc2)c2ccccc2)CC1	ALDH1A1 block 1.1µM
COc1ccc(N(CC(=O)NCc2ccco2)S(C)(=O)=O)cc1	none
Cn1nc(OCC(N)=O)ccc1=O	PNC assembly inh -100
CCC/C=N/NC(=O)c1[nH]c2c([N+](=O)[O-])cccc2c1C	ALDH1A1 block inconclusive, PNC assembly inh -113
CN(c1ccc([N+](=O)[O-])cc1/C=N/NC(=O)COc1ccccc1)C1CCCCC1	none
Cc1nn(CCC(=O)NNC(=S)Nc2ccc(F)cc2)c(C)c1Br	ALDH1A1 block inconclusive, PNC assembly inh inconclusive
Cn1c(-c2ccccc2)cc(=O)c2ccccc21	HPGD block 25µM
COc1cc(C(=O)NC(=S)Nc2ccc([N+](=O)[O-])cc2C)cc(OC)c1OC	ALDH1A1 block 12.6µM
O=C(Nc1ccccc1F)NC1CCN(Cc2nnnn2Cc2ccc(F)cc2)CC1	none
Cc1nc2cnc(Nc3ccccc3)nc2n(C2CC2)c1=O	none (no result: HPGD block, PNC assembly inh)
CCOC(=O)c1ccccc1NC(=O)CN(c1ccccc1OC)S(C)(=O)=O	PNC assembly inh inconclusive
Cc1ccccc1-n1c(SCc2c(C)noc2C)nnc1-c1ccncc1	ALDH1A1 block inconclusive, PNC assembly inh -83.1
COc1ccc(NC(=O)c2cncc(Br)c2)cc1S(=O)(=O)N1CCCCC1	PNC assembly inh inconclusive
COCCN(C(=O)Cn1nnc2ccccc21)C(C(=O)NC1CCCCC1)c1ccc(OC)cc1OC (stereo not given)	none
S=C(Nc1ccc(Cl)c(Cl)c1)NN1CCOCC1	none
CC1(C)CC2(CCO1)C(Nc1ccccc1)=NC(=S)N2CC(N)=O (stereo not given)	none (no result: HPGD block, PNC assembly inh)
Cc1ccc(S(=O)(=O)NCC(C)NS(=O)(=O)c2ccc(C)cc2)cc1 (stereo not given)	ALDH1A1 block 0.4µM, PNC assembly inh inconclusive
CSC1=C(C#N)C(c2ccc3c(c2)OCO3)C2=C(CCCC2=O)N1 (stereo not given)	HPGD block 15.8µM
Nc1nonc1C(=O)NCCN=Cc1ccccc1O	none
Cc1ccc(N/C=C/C(=O)C(C)(C)C)c(O)c1	ALDH1A1 block inconclusive
CC(C)(C)NC(=O)C(c1ccncc1)N(Cc1cccs1)C(=O)Cn1nnc(-c2ccc(F)cc2)n1 (stereo not given)	none
COc1cccc(NC(=O)C2CC(=O)n3cnnc3S2)c1 (stereo not given)	ALDH1A1 block 0.71µM, HPGD block 16µM
CCOc1ccc(C(=O)Nc2nnc(NC(=S)Nc3ccccc3)s2)cc1	ALDH1A1 block 7.08µM (no result: HPGD block, PNC assembly inh)
C/C(CC(=O)NC12CC3CC(CC(C3)C1)C2)=N\NC(=O)c1ccc(C)cc1	none (no result: HPGD block, PNC assembly inh)
